Pf Dd2 growth: qHTS Primary assay for Inhibitors of Plasmodium falciparum Dd2 growth in vitro; P. falciparum Dd2 growth, SYBR Green, 72 h; Potency, µM (titrated, usually from 28.9 µM), inactives show at the highest dose activity, negative = inhibition, usual class: inhibitors; 120,000 tested, 4.3% active; active = well fitted inhibition curve with a large enough effect;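 note: plate controls were DMSO vehicle for no effect and reference drug for full effect; nearly all actives have a fitted effect of over 65% in size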
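Infected erythrocytes (Dd2, 0.3% parasitemia, 2.5% hematocrit final) are added to compound in RPMI-1640/Albumax II medium, grown 72 h at 37C in low oxygen, then lysed with saponin/Triton-X containing SYBR Green and read by fluorescence.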
An asterisk follows results filed as active; i = inactive; [ ] = remark or other dose. Shown is part of a subset that was picked to be rich in hits. Potency is the fitted concentration of half-maximal effect.

SMILES	Pf Dd2 growth
Cc1ccc(CN2C(=O)NC3(CCCN(C(=O)c4cccc(C)c4)C3)C2=O)cc1 (configuration not stated)	31%
CCOC(=O)N1CCN(c2ncc3c(n2)CC(c2ccccc2O)CC3=O)CC1 (configuration not stated)	-25%
CN(CCc1ccccn1)C(=O)c1cn(Cc2cccc(C(F)(F)F)c2)nn1	-9%
O=C(COc1ccc(Cl)cc1)Nc1ccc(-c2nnc3n2CCCC3)cc1	i
Cc1ccc(-n2nc(C)c([C@@H]3C=C[C@@H](NC(=O)c4cccs4)C3)c2C)cc1Cl	11µM*
O=C(O)CCC(=O)N1CCC2(Cc3ccccc3N(C(=O)c3ccc(Cl)cc3)C2)C1 (configuration not stated)	i
Cc1ccc(NC(=O)c2c(NC(=O)Cc3ccccc3)sc3c2CCC3)cc1	32%
Cc1ccn(CC(=O)N[C@@H]2CN(C)C[C@H]2CN(C)C)n1	i
COc1cc(OC)c(NC(=O)c2ccc3c(c2)N(Cc2ccc(C)cc2)CCS3)cc1Cl	11µM*
Cc1nn2c(c1-c1ccccc1Oc1ccccc1)N(Cc1ccccc1O)CCC2	0.56µM*
CCC(=O)Oc1c(Sc2ccc(Cl)cc2)c(C)nn1-c1ccccc1	-22%
N#Cc1nc(/C=C/c2ccc(F)cc2)oc1N1CCN(c2ccccc2)CC1	60%
COc1ccc(C2=NOC3(CCN([S+](=O)([O-])c4cccc(C(F)(F)F)c4)C3)C2)cc1 (configuration not stated)	i
CN(C)C1CCN(S(=O)(=O)c2ccc3c(c2)CN(C(=O)c2ccccn2)CC3)C1 (configuration not stated)	-19%
CC(C)CCN1CC(C(=O)NCCN(C)C)C2(CCOCC2)C1 (configuration not stated)	-22%
Cc1nn2c(=O)cc(COC(=O)c3ccc(NC(=O)c4cccs4)cc3)nc2s1	1%
CCNC(=O)NC[C@H]1O[C@H](Cc2cc(CN(C)Cc3ccccc3)on2)CC[C@@H]1O	i
COc1ccc(OCC(=O)N2CCN(C(=O)c3cc(OC)c(OC)c(OC)c3)CC2)cc1	17%
O=C(c1cccs1)C1CCCN(Cc2nc(CCc3ccccc3)no2)C1 (configuration not stated)	-18%
Cc1nc2c(c(-c3ccc(Cl)cc3)n1)CCN(C(=O)c1ccccc1C)CC2	-15%
COCc1c(C(=O)N2C[C@@H](CO)[C@H](c3ccccn3)C2)noc1C	-13%
Cc1cc(C)c(/C=C/c2onc(C)c2S(=O)(=O)N2CCC(C(=O)Nc3cccc(C)c3C)CC2)c(C)c1	-16%
COc1ccc(C(=O)N2CC3(COCC(=O)N(Cc4ccccc4)C3)C2)cc1	-25%[44.1 µM]
O=C(Nc1ccc(F)cc1)c1cc2cc3ccc(Cl)cc3nc2o1	6%
CCC(=O)N1CCN(c2nc3c(s2)CC(C(=O)NCc2ccccc2)CC3)CC1 (configuration not stated)	7.9µM*
SMILES	Pf Dd2 growth
CCn1c(CN2CCCCC2)nc2cc(NC(=O)c3cccc([N+](=O)[O-])c3)ccc21	3.5µM*
Cc1ccc(C2Cn3nnc(C(=O)N4CCC(C(=O)NCc5cccc(C)c5)CC4)c3CO2)cc1 (configuration not stated)	i
CCC(C(=O)NCCc1ccc(OC)c(OC)c1OC)n1nc(C)c2sc3ccccc3c2c1=O (configuration not stated)	i
COc1ccc(OC)c(NC(=O)c2c(NCc3ccc(OC)c(OC)c3)sc3c2CCC(C)C3)c1 (configuration not stated)	5.6µM*
c1cncc(CN2CCOC[C@H]2c2ncc(-c3cccnc3)[nH]2)c1	3%[44.1 µM]
O=C([C@@H]1C[C@H](Oc2ccccc2)CN1C(=O)c1ccncc1)N1CCOCC1	10%
COCCN1C(=O)[C@@H]2C[C@@H](CN2C2CCCC2)Oc2ccccc21	-30%[44.1 µM]
CCOc1ccc(NC(=O)c2cc3c(n(-c4ccc(OC)cc4)c2=O)CC(C)(C)CC3=O)cc1	-17%
Cc1ccc(-c2nnc([C@H]3CCN(c4ncccn4)C3)o2)cc1	i
CC(C)=CCn1c(-c2ccccc2Cl)cn2cc(C(=O)NCC(C)O)nc2c1=O (configuration not stated)	10µM*
COc1ccc(-c2oc3ncn4nc(-c5ccccc5C)nc4c3c2-c2ccc(OC)cc2)cc1	58%
COc1ccc(-c2ccc(=O)n(CC(=O)Nc3ccc(C)cc3C)n2)cc1	-1%
NCCCCC(=O)N1CCOc2c(O)cc(-c3csc4ccccc34)cc2C1	5µM*
CCn1cc(CN2CCCC23CCN(c2cc(C)nc4ccccc24)CC3)c(C)n1	2µM*
Cc1ncc2n1C(=O)N(C1CCN(Cc3cccnc3)CC1)C2	13%[44.1 µM]
COc1ccc(N2C(=O)C3(CCCCC3)C2C(=O)NCCCN2CCCC2)cc1 (configuration not stated)	4.5µM*
COc1cc(NC(=O)Cn2c(=O)n(CC3CCCO3)c(=O)c3cc(OC)c(OC)cc32)cc(OC)c1 (configuration not stated)	-13%
CCN1C(=O)c2ccccc2S(=O)c2ccc(C(=O)N3CCN(c4ccccc4OC)CC3)cc21 (configuration not stated)	5µM*
COc1ccccc1CNS(=O)(=O)c1ccc2c(c1)CC(C)N2C(C)=O (configuration not stated)	21%
CC1=NS(=O)(=O)N(C)C=C1C(=O)OCc1nc(-c2ccccc2Cl)no1	-16%
